Experimental data taken from PubChem BioAssay (EPA / NIEHS).
Inconclusive results are not listed. The source made the active and inactive calls. The calls were made as follows: active = hit-call score of the fitted dose curve at least 0.9, where 1 is the maximum; inconclusive = response in the unintended direction; inactive = score below 0.9.

test system: guinea pig Atrionatriuretic Peptide Receptor A (ANPA), gene 100135578; test: NVS_GPCR_gANPA: NovaScreen (NVS) G Protein-Coupled Receptor Assay for guinea pig Atrionatriuretic Peptide Receptor A (ANPA) (AID 2283291)
Procedure: NVS_GPCR_gANPA is a biochemical, single-readout assay that uses extracted gene-proteins from Guinea pig cerebellar membranes in a tissue-based cell-free assay. Measurements were taken 1 hour after chemical dosing in a 96-well plate.NVS_GPCR_gANPA is one of one assay component(s) measured or calculated from the NVS_GPCR_gANPA assay. It is designed to make measurements of radioligand binding, a form of binding reporter, as detected with scintillation counting signals by Filter-based radiodetection technology.Data from the assay component NVS_GPCR_gANPA was analyzed into 1 assay endpoint. This assay endpoint, NVS_GPCR_gANPA, was analyzed in the positive analysis fitting direction relative to DMSO as the negative control and baseline of activity. Using a type of binding reporter, loss-of-signal activity can be used to understand changes in the binding as they relate to the gene Nppa. Furthermore, this assay endpoint can be referred to as a primary readout, because the performed assay has only produced 1 assay endpoint. To generalize the intended target to other relatable targets, this assay endpoint is annotated to the lyase intended target family, where the subfamily is guanylyl cyclase.
Binding assays used specific radioligands (tritiated, iodinated) with non-radioactive competitive displacement ligands in agonist or antagonist protocols (as indicated) and various reference compounds and inhibitors to titrate specific binding to receptors and transporters. Most enzyme assays (CYPs, kinases, phosphatases, proteases, HDACs) used recombinant protein and specific substrates (fluorescence mostly, some colorimetric and radioactive) and inhibitors, followed by a biochemical separation of substrate and product. All assays for the biochemical HTS were initially run in duplicate at a single concentration (10 uM for CYP450 assays and 25 uM for all others). Assay-chemical combinations meeting a pre-defined threshold (e.g., 30% inhibition and other criteria defined below) were then run in singleton concentration-response format with maximum concentration of 20 uM for CYPs and 50 uM for all others. Each assay was run with positive and negative controls, and concurrent controls on every plate. The follow-up (secondary) screen tested active chemical-pairs in concentration series, as well as a few additional assays not tested in the primary screen, some selected negative inactives, and several cases re-run in the concentration series for confirmatory purposes.

Row | SMILES | outcome | AC50
1 | COCC(C)O (stereo not given) | inactive | 
2 | CCCCCCC(C)OC(=O)COc1nc(F)c(Cl)c(N)c1Cl (stereo not given) | inactive | 
3 | CC(C)(C)c1ccccc1 | inactive | 
4 | CCCCCCCCCCCCCCCCO | inactive | 
5 | Clc1cc(Cl)c(Cl)cc1Cl | inactive | 
6 | CCc1cccc(CC)c1N | inactive | 
7 | COCc1nnc(-c2ccc[n+]([O-])c2)n1-c1c(Cl)c(Cl)cc2[nH]c(=O)c(=O)[nH]c12 | inactive | 
8 | Cc1nccn1-c1ccc(Sc2cccc(C3(C(N)=O)CCOCC3)c2)cc1 | inactive | 
9 | O=C(OCCCCCCOC(=O)c1ccccc1)c1ccccc1 | inactive | 
10 | CC(=O)c1ccccc1 | inactive | 
11 | CC(C)(c1cc(Br)c(O)c(Br)c1)c1cc(Br)c(O)c(Br)c1 | inactive | 
12 | Oc1ccc2c(c1)OC[C@@H](N1CCC(O)(c3ccc(F)cc3)CC1)[C@H]2O | inactive | 
13 | CN(C[C@@H](CC[N+]12CCC(C3CCCCC3)(CC1)CC2)c1ccc(Cl)c(Cl)c1)C(=O)c1cc(C(F)(F)F)cc(C(F)(F)F)c1 |  | 42.3 µM (active)
14 | CCCCCCCCCC | inactive | 
15 | Cc1cc(C)c(O)c(C)c1 | inactive | 
